Assay results as given in PubChem BioAssay.
Calls of active or inactive are those of the source. No rule for the calls is given here.

biological target: Pantothenate synthetase (Mycobacterium tuberculosis (strain ATCC 25618 / H37Rv)) (UniProt P9WIL5); assay: Recombinant Mtb pantothenate synthetase (PanC) inhibitors, coupled enzyme, confirmatory (AID 375); details: coupled enzyme assay; at 10 µM, hits give high values;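 also: 0% = full reaction with vehicle and 100% = no enzyme background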
Sequence (P9WIL5 whole entry, looked up): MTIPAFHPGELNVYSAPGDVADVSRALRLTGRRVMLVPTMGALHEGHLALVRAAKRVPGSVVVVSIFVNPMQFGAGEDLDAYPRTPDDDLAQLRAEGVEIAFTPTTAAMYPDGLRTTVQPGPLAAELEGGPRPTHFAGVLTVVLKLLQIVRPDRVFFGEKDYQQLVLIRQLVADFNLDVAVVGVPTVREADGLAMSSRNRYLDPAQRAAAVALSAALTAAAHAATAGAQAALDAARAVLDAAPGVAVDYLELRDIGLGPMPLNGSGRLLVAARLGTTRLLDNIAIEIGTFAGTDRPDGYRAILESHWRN

Structure (SMILES)	inhibition
CC(=O)Nc1ccc(Oc2cc(C#N)c(C#N)cc2N2CCCCCC2)cc1	0% (inactive)
CC(=O)c1ccccc1NS(=O)(=O)c1c(C)nn(-c2ccccc2)c1C	0% (inactive)
COc1cccc(C2CC(c3ccc(C)cc3)Nc3nc(N)nn32)c1 (stereo not given)	0% (inactive)
CC1(C)CC(=O)CC(=Nc2ccc(C(=O)O)cc2)C1	8% (inactive)
O=C(c1ccc(S(=O)(=O)N2CCC(c3nc4ccccc4s3)CC2)cc1)N1CCOCC1	0% (inactive)
CC1(C)Cc2c(sc3c2C2=NCCN2C=N3)CO1	0% (inactive)
COC(=O)CCC(NC(=O)c1cc(-c2ccc3c(c2)OCCO3)oc1C)C(=O)OC (stereo not given)	0% (inactive)
COc1ccc(C(C(C(=O)c2ccco2)N2CCOCC2)N2CCOCC2)cc1 (stereo not given)	11% (inactive)
COCCn1c(-c2ccc(OC)c(OC)c2)nc2ccccc21	0% (inactive)
CCOC(=O)c1sc2nc(NC(=O)COc3ccccc3)sc2c1C	0% (inactive)
Brc1ccc2ncnc(Nc3ccc(N4CCOCC4)cc3)c2c1	0% (inactive)
COC(=O)c1cc(NS(=O)(=O)c2ccc3c(c2)CCC(=O)N3)cc(C(=O)OC)c1	0% (inactive)
C(=C\c1ccccc1)/CN1CCN(C(c2ccccc2)c2ccccc2)CC1	0% (inactive)
Nc1nonc1-c1noc(CCCCCN2C(=O)c3ccccc3C2=O)n1	4% (inactive)
Cc1noc(NS(=O)(=O)c2ccc(N3C(=O)c4ccccc4C3=O)cc2)c1C	3% (inactive)
COc1ccc(CN2CC(C(=O)NCc3ccccn3)CC2=O)cc1 (stereo not given)	5% (inactive)
COC(=O)c1cccc(NC(=O)CSc2nnc(COc3ccc(C#N)cc3)n2-c2ccccc2)c1	2% (inactive)
Cc1cnc(C(=O)Nc2ccc(N3CCN(C(=O)OC(C)(C)C)CC3)cc2)cn1	0% (inactive)
O=C(CN1CCOCC1)N1CCCc2c1c(=O)oc1ccc(OCc3ccccc3)cc21	4% (inactive)
CCC(=O)Nc1ccc(F)c(Cl)c1	6% (inactive)

Structure (SMILES)	inhibition
CCOC(=O)Cc1csc(NC(=O)CSc2nnc(-c3ccncc3)n2Cc2ccco2)n1	0% (inactive)
O=C(c1ccc(Cl)cc1)N(Cc1cccs1)C1CCS(=O)(=O)C1 (stereo not given)	0% (inactive)
CCC(CO)Nc1ncnc2c1cnn2-c1ccc(Cl)cc1 (stereo not given)	6% (inactive)
CSc1ccccc1NC(=O)c1c(Br)cnn1C	0% (inactive)
CCOC(=O)N1CCN(S(=O)(=O)c2cc(C)c(C)cc2C)CC1	0% (inactive)
CCOC(=O)C1CCN(C(=O)C2(NC(=O)Nc3ccccc3Cl)CCCCC2)CC1	0% (inactive)
CC(C)C1C2=C(CC(C)(C)CC2=O)ON1c1ccccc1 (stereo not given)	1% (inactive)
Cn1c(=O)c2c([nH]c(=O)n2C)n(C)c1=O	0% (inactive)
O=c1c2cn[nH]c2nc(SCc2ccc3c(c2)OCCO3)n1-c1ccccc1	3% (inactive)
Cc1cc(NS(=O)(=O)c2ccccc2)n(-c2ccccc2)n1	0% (inactive)
Cc1nc2ccc(C(=O)O)cc2c2c1CC(C)S2 (stereo not given)	0% (inactive)
O=C(Nc1ccccc1)N(CCCN1CCOCC1)Cc1cc2cc3c(cc2[nH]c1=O)OCCO3	0% (inactive)
Cc1cc(NC(=O)NC(=O)c2cccc(OC(F)(F)C(F)F)c2)n[nH]1	3% (inactive)
CC(C)N(C=O)C1(C(=O)NC2CCCCC2)CCCCC1	4% (inactive)
COc1cccc(CN(C)CC(=O)NC(=O)NCc2ccco2)c1	0% (inactive)
CN1CCC(=C2c3ccccc3CC(=O)c3sccc32)CC1	2% (inactive)
O=[n+]1cc(-c2ccc(F)cc2)n([O-])c2c1CCC2	0% (inactive)
Cn1c(SCC(=O)Nc2ccc(F)cc2)nnc1-c1cccnc1	0% (inactive)
O=C(NCc1ccc(F)cc1)c1cc(-c2ccco2)on1	6% (inactive)
O=C(CCCCC(=O)NCc1cccs1)NCc1cccs1	8% (inactive)
